Screens deposited in PubChem by NMMLSC.
The list is not random: actives were taken first. Their share in the collection is about 1.1%.
RPL19A TOR yeast = alters RPL19A-GFP fluorescence in TOR pathway yeast screen; S. cerevisiae RPL19A-GFP strain, flow cytometry, 3 h; hits give low values; percent response vs DMSO, % at 10 µM; 330,000 tested, 0.3% active;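 active = percent response vs DMSO below 50%; inconclusive = fewer than 70 events counted for the yeast strain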;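 note: median channel GFP fluorescence of the barcoded RPL19A-GFP strain; ratio of sample median GFP to plate DMSO average so 100% = DMSO; lower means less RPL19A-GFP as with rapamycin TOR inhibition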
CIT2-GFP yeast = modulators of TOR pathway CIT2-GFP in S. cerevisiae | S. cerevisiae CIT2-GFP strain, flow cytometry, 3 h; 100 means same as DMSO wells | GFP response vs DMSO, % at 10 µM | AID 2029 | 320,000 tested, 0.065% active;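 active = GFP response relative to DMSO above a set limit, near the screen mean plus 3 SD, cut at about 150% in these data; inconclusive = Fewer than 70 cells measured for a yeast strain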;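 note: ratio of well median GFP fluorescence to mean of DMSO wells on the plate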
MEP2-GFP yeast = modulators of TOR pathway MEP2-GFP in S. cerevisiae; AID 2016; GFP response vs DMSO, % at 10 µM; S. cerevisiae MEP2-GFP strain, flow cytometry GFP, 3 h; 100% = DMSO control level; 330,000 tested, 0.51% active;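 active = GFP response versus DMSO above a set limit, roughly screen mean plus 3 SD, cut at about 180% in these data; inconclusive = fewer than 70 cells counted for a yeast strain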;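 note: median GFP fluorescence of the barcode-gated MEP2-GFP cells per well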
LAP4-GFP MLPCN = yeast TOR pathway LAP4-GFP modulation. S. cerevisiae LAP4-GFP multiplex, flow cytometry GFP, 3 h; median GFP as percent of DMSO wells. GFP response vs DMSO, % at 10 µM. 320,000 tested, 0.34% active;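 active = GFP response vs DMSO above a set limit, about the screen mean plus 3 SD, cut at about 150% in these data; inconclusive = under 70 cell events counted for the yeast strain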
AGP1 TOR yeast = yeast TOR pathway AGP1-GFP modulation; S. cerevisiae AGP1-GFP multiplex flow cytometry, 3 h; GFP as percent of DMSO wells; GFP response vs DMSO, % at 10 µM; 320,000 tested, 0.02% active; AID 2066;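 active = GFP response relative to DMSO above a set limit, near screen average plus 3 SD, cut at about 150% in these data; inconclusive = fewer than 70 cells counted for the yeast strain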;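 note: median GFP channel fluorescence of the gated AGP1 strain per well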
VLA-4 inh = inhibition in a human VLA-4 binding assay. AID 2557. inhibition, % (about 7 µM as worked out from the volumes in the protocol). VLA-4 expressing cells, ligand binding flow cytometry. 330,000 tested, 0.2% active. P13612; in the data active = inhibition above about 50%
Target sequence (P13612 whole entry, looked up): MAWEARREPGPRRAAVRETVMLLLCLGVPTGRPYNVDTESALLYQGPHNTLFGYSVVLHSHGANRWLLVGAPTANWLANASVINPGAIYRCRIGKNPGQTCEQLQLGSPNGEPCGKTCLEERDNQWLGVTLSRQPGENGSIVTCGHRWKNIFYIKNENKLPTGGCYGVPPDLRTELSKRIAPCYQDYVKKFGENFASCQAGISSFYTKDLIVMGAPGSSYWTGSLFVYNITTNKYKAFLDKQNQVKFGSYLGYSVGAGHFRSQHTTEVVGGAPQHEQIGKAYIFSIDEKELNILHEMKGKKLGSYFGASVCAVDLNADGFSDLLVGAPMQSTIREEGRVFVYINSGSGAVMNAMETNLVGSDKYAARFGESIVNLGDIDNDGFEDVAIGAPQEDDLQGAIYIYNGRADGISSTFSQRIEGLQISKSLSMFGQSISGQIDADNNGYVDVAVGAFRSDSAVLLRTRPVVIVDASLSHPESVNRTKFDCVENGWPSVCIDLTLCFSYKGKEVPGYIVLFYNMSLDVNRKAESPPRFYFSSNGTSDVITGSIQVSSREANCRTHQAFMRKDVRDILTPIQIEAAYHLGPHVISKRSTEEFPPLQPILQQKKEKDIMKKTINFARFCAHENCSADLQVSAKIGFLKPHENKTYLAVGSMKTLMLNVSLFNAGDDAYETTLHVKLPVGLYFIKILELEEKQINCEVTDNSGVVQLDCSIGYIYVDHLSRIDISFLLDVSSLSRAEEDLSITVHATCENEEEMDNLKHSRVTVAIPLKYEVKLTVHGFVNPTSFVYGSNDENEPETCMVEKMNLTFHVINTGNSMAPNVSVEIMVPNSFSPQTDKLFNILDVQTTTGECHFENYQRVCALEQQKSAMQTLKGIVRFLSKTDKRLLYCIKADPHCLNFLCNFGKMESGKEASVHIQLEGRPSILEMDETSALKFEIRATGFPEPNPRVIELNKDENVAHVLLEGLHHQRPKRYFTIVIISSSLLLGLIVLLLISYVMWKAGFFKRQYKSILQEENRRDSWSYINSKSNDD
An asterisk follows results filed as active; i = inactive; ? = inconclusive; nt = not tested or not shown; + = active, no number; [ ] = dose if it differs, or a comment.

SMILES	RPL19A TOR yeast	CIT2-GFP yeast	MEP2-GFP yeast	LAP4-GFP MLPCN	AGP1 TOR yeast	VLA-4 inh
COc1ccc(C2(CNS(=O)(=O)c3ccc(C)cc3)CCOCC2)cc1	50.5	?	190.8*[may fluoresce violet]	96.5	21.6	8.8
Cc1cccc(C)c1OCC(=O)NCc1ccccc1	42.5*[may fluoresce violet]	?	276.8*[may fluoresce violet]	79.9	?	4.1
COc1ccc(S(=O)(=O)Nc2ccc(C(F)(F)F)cc2)cc1OC	62.3	?	195.6*[may fluoresce violet]	79.1	?	-0.5
CC(NC(=O)/C(C#N)=C/c1ccc([N+](=O)[O-])o1)c1ccccc1 (centres undefined)	203.0	?	+[may fluoresce violet]	894.7*[may fluoresce violet]	149.7	-22.3
O=C(O)c1ccc(N/N=C/C(Br)=C/c2ccccc2)cc1	107.3	98.0	106.3	161.2*	72.4	5.1
COc1cc(NC(=O)C/C(C)=N/NC(=O)c2ccccn2)c(OC)cc1Cl	48.1*[may fluoresce violet]	?	324.4*[may fluoresce violet]	83.8	?	-3.9
O=C(CCc1ccccc1)NNC(=O)c1ccc(NC(=O)c2ccccc2)cc1	99.2	97.1	100.0	91.2	103.1	7.1
N#Cc1ccccc1OCC(=O)Nc1ccc(S(=O)(=O)N2CCOCC2)cc1	99.3	122.6	111.3	95.6	99.7	-7.7
COc1c(O)c(=O)n2c3ccccc3c3ccnc1c32	24.0*[may fluoresce violet]	?	211.3*[may fluoresce violet]	97.5	17.5	-8.7
Cc1cc(O)c(C(C)C)cc1NS(=O)(=O)c1ccccc1	45.9*[may fluoresce violet]	?	182.3*[may fluoresce violet]	103.5	19.9	9.9
COC(=O)c1cccc(-c2noc(-c3ccccc3F)n2)c1	92.7	88.3	84.8	104.7	93.9	0.0
O=C(COC(=O)c1ccc(O)cc1)Nc1ccc(OC(F)F)cc1	94.3	100.6	97.1	85.2	95.6	40.2
COc1cc2c(cc1OC)C(c1ccc(N(C)C)cc1)CC(=O)N2 (centres undefined)	96.5	87.3	96.8	95.9	97.5	23.2
Cc1cc(C)n(-c2ccc(C(=O)N3CCN(S(=O)(=O)c4ccc(C(C)C)cc4)CC3)cc2)n1	92.8	?	221.1*[may fluoresce violet]	76.9	19.6	7.1
CC1CN(C(=O)COC(=O)c2ccc(O)cc2)CC(C)O1 (centres undefined)	22.7*[may fluoresce violet]	?	?	63.1	?	6.6
CCCCNC(=O)CN(Cc1ccco1)S(=O)(=O)c1ccc(C(C)=O)cc1	95.1	99.2	91.6	94.7	96.4	2.2
COC(=O)[C@]1(C)N[C@H](c2ccc(-c3ccc(Cl)c(Cl)c3)c(OC)c2)[C@@H]2C(=O)N(C)C(=O)[C@@H]21	97.7	83.0	94.9	105.5	89.4	0.9
Cc1ccc2nc3nc(NCC4CCCO4)c(C(=O)NC4CCCC4)cc3c(=O)n2c1 (centres undefined)	21.8*[may fluoresce violet]	?	266.7*[may fluoresce violet]	85.0	?	3.8
CCOCCCNC(=O)CCn1nc(-c2ccc(Cl)cc2)ccc1=O	102.7	101.3	110.7	93.0	99.2	-1.5
COc1ccccc1CNC(=O)COC(=O)/C=C/c1ccc2c(c1)OCO2	107.0	100.5	103.1	103.9	106.9	2.7
O=c1cc(O)nc(SCc2ccc(Cl)cc2)[nH]1	56.7	?	352.4*[may fluoresce violet]	104.9	17.7	11.8
COc1ccc(NC(=S)Nc2cccc(S(=O)(=O)N3CCCCC3)c2)cc1	22.6*[may fluoresce violet]	?	259.0*[may fluoresce violet]	54.1	?	0.0
COc1ccc(C(CNC(=O)CNC(=O)c2ccc(F)cc2)N2CCCC2)cc1 (centres undefined)	93.8	99.2	94.2	98.1	93.7	7.1
COc1ccc(NC(=O)Cc2ccccc2)cn1	100.6	97.9	104.6	110.2	106.8	-12.1
O=C(CC(=O)Nc1ccccc1C(F)(F)F)Nc1ccccc1C(F)(F)F	99.5	99.9	104.9	91.3	98.5	12.4
SMILES	RPL19A TOR yeast	CIT2-GFP yeast	MEP2-GFP yeast	LAP4-GFP MLPCN	AGP1 TOR yeast	VLA-4 inh
CC(OC(=O)c1cnccn1)C(=O)c1ccccc1 (centres undefined)	82.9	82.3	83.5	89.7	79.3	5.7
O=C(NCC1CCCO1)C1CCN(S(=O)(=O)N2CCCC2)CC1 (centres undefined)	99.7	100.6	98.5	104.9	106.7	7.2
N=c1c(C(=O)NC2CCCC2)cc2c(=O)n3ccccc3nc2n1C1CCCC1	16.1*[may fluoresce violet]	?	307.6*[may fluoresce violet]	106.8	?	-13.6
COc1ccccc1/C=C1/C(=O)N(c2ccccc2)N=C1C	104.1	98.7	94.8	90.8	81.9	9.9
COC(=O)c1ccccc1-c1cn(C)c2ccccc2c1=O	92.0	96.2	93.3	91.8	93.2	-12.0
N=c1c(C(=O)NCc2ccco2)cc2c(=O)n3ccccc3nc2n1Cc1ccc(Cl)cc1	93.7	?	100.2	103.5	nt	11.1
COc1ccc(NS(=O)(=O)c2cc(OC)ccc2OC)cc1	44.9*[may fluoresce violet]	?	267.2*[may fluoresce violet]	97.0	?	-2.8
CCCC(=NC(C)CC)C1=C(O)CC(c2ccccc2)CC1=O (centres undefined)	104.8	99.6	98.3	94.0	95.9	2.3
CCCCn1c(N)c(N(CCOC)C(=O)c2cc(Cl)nc3ccccc23)c(=O)[nH]c1=O	102.5	102.4	103.2	108.5	108.7	3.6
CC(C)C(C(=O)NCc1ccco1)N(Cc1ccco1)C(=O)CNS(=O)(=O)c1ccc(F)cc1 (centres undefined)	23.7*[may fluoresce violet]	?	?	63.9	?	-10.0
O=C(CCN1C(=O)C2C3CCC(C3)C2C1=O)Nc1cccc(Cl)c1 (centres undefined)	106.2	101.0	99.7	88.8	91.9	6.0
C#CCOCCOCCOCCNc1nc(N2CCN(C(=O)CCCCCCCCCCNC(=O)[C@H](CCCN=C(N)N)n3cc(C[C@@H](C)CC)nn3)CC2)nc(N2CCN(C(=O)CCCCCCCCCCNC(=O)[C@@H]([C@H](C)CC)n3cc(CCCCCN)nn3)CC2)n1	69.9	75.7	91.7	192.6*	83.2	-12.4
Cc1ccc(S(=O)(=O)N(CC(=O)Nc2cccnc2)c2ccccc2C)cc1	72.1	93.0	188.5*	86.2	13.7	0.7
O=[N+]([O-])c1ccc(O)c(/C=N/n2c(CO)nc3ccccc32)c1	102.6	96.0	103.0	113.9	104.6	3.1
CCOC(=O)N1CCN(C(=O)CN(C)S(=O)(=O)c2ccc(F)cc2)CC1	102.4	112.2	112.6	107.0	103.2	4.5
O=C(NC(=S)Nc1ccc2oc(-c3cccnc3)nc2c1)c1cccc(Cl)c1	52.1	?	226.5*[may fluoresce violet]	86.8	nt	6.2
O=C(CNS(=O)(=O)c1cccc(Br)c1)NCC1CCCCC1	93.1	96.3	89.8	101.9	90.4	-7.3
C=C1C(=O)C=C2CN(C(=O)c3ccccc3)[C@@](Cc3ccc(F)cc3)(C(=O)OC)[C@@H]12	102.2	86.6	90.5	173.0*	81.0	17.5
COc1ccc(CCC(=O)NCCOc2ccccc2Cl)cc1	27.9*[may fluoresce violet]	?	185.5*[may fluoresce violet]	70.0	?	-4.2
COc1cc(OC)c(C(=O)NC2CCCc3ccccc32)cc1OC (centres undefined)	96.8	96.7	100.4	93.6	96.3	5.6
COc1ccc(CN2CCc3ccccc3C2)cc1Br	100.4	100.4	104.8	101.5	100.2	5.6
CCc1ccccc1NC(=O)C(C#N)Cc1cccnc1 (centres undefined)	60.6	?	208.7*[may fluoresce violet]	93.0	?	0.1
